Assay results published in PubChem BioAssay (Tox21).
Several values for one entry are separate records, joined by “and”; a condition that tells them apart may be missing. Equal values may be shown once. Results filed as inconclusive are left out. Where a call stands in place of a potency, no number is given. Where a structure was tested more than once in an assay, its records may differ in their call. Activity calls are given as the source filed them. Unless noted, calls come from the whole dose curve.

Assays:
[1] = Nuclear factor erythroid 2-related factor 2/antioxidant responsive element (Nrf2/ARE) small molecule agonists: qHTS cell viability counter screen in human keratinocytes (AID 1919968; active = well fitted curve in the direction sought with a large enough effect in the repeat runs; an effect the other way counts as inactive or inconclusive; note: nearly all actives have a fitted effect of over 55% in size; note: potency is the fitted concentration of half-maximal effect)
Summary of the method: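 Measured as CellTiter-Fluor fluorescence, this readout tracks cytotoxicity in the same wells as the ARE-luciferase screen. HaCaT reporter cells (1,500/well) received compounds after a 5 h pre-incubation and were exposed for 23 h.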

[2] = molecular target: Gonadotropin-releasing hormone receptor (Homo sapiens) (UniProt P30968); test: Human gonadotropin-releasing hormone receptor (GnRHR) small molecule agonists, calcium flux assay in GnRHR-HEK293 cells (AID 1920063); note: nearly all actives have a fitted effect of over 35% in size
Gonadotropin-releasing hormone receptor (Homo sapiens), sequence (P30968 whole entry, looked up): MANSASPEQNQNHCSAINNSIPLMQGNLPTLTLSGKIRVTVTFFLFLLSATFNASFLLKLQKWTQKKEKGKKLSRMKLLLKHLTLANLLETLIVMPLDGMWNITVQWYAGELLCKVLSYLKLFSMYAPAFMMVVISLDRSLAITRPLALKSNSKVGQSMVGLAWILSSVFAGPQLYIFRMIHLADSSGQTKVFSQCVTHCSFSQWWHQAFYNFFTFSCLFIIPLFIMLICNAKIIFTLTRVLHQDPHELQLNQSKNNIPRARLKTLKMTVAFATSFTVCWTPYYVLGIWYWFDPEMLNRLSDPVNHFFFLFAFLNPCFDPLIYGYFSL
Summary of the method: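 Fluorescence kinetics (480 nm excitation, 540 nm emission; 3 min, 1 s steps) report calcium mobilisation in human GnRHR-HEK293 cells in agonist mode. Dye incubation: 1 h, 37 C.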

[3] = molecular target: KiSS-1 receptor (Homo sapiens) (UniProt Q969F8); test: Human kisspeptin (KISS1R) small molecule agonists, calcium flux assay in KISS1R-HEK293 cells (AID 1920064; active = well fitted curve in the direction sought with a large enough effect in the repeat runs; an effect the other way counts as inactive or inconclusive)
KiSS-1 receptor (Homo sapiens), sequence (Q969F8 whole entry, looked up): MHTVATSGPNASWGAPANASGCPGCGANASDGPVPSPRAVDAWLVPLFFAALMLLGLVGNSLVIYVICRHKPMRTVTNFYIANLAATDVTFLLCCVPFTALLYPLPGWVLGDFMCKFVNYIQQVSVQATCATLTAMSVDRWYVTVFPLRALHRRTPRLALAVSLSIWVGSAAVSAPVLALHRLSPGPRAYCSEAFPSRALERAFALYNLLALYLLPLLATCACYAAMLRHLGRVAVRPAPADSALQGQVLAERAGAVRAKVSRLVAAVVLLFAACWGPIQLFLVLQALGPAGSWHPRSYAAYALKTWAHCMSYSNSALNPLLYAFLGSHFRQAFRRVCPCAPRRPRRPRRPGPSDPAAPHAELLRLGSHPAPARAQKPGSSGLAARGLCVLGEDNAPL
Summary of the method: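 Measures KISS1R agonism through calcium-sensitive dye fluorescence in stably transfected HEK293 cells, read for 3 min after pin-tool compound delivery; 15-point titrations in triplicate.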

[4] = G protein-coupled receptor (GPCR) small molecule agonists, calcium flux assay: HEK293 wild type cell line counter screen (AID 1920065)
Summary of the method: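 Readout: fluorescence at 480 nm excitation/540 nm emission, sampled at 1 s intervals for 3 min. Cells had been cultured 18 h, then dye-loaded 1 h at 37 C before compound or ATP addition.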

[5] = p53 small molecule agonists, cell-based qHTS assay with human liver microsomes (AID 1963577)
Summary of the method: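 Fluorescence of the beta-lactamase reporter in p53RE-bla cells, detected with LiveBLAzer substrate (2 h, room temperature, dark), served as the read-out after 16 h compound exposure at 37 C with human liver microsomes and NADPH, each 0.5 mg/mL final.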

[6] = p53 small molecule agonists, cell-based qHTS assay with rat liver microsomes (AID 1963578)
Summary of the method: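 Cells carrying a p53 response element–beta-lactamase reporter were plated and rested 5 h, then dosed with compound in DMSO plus rat liver microsomes and NADPH, each at 0.5 mg/mL final. After 16 h at 37 C, LiveBLAzer substrate was added for 2 h.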

[7] = p53 small molecule agonists, cell-based qHTS assay with human liver microsomes: qHTS cell viability counter screen (AID 1963579); note: nearly all actives have a fitted effect of over 45% in size
Summary of the method: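 Cytotoxicity counter screen: p53RE-bla, 4,000 cells/well; 5 h settle, 37 C/5% CO2; cpd + HLM 0.5 mg/mL + NADPH 0.5 mg/mL (final); 16 h, 37 C; CellTiter-Glo, 30 min RT, luminescence.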

[8] = p53 small molecule agonists, cell-based qHTS assay: qHTS cell viability counter screen (AID 1963581); note: nearly all actives have a fitted effect of over 45% in size
Summary of the method: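 In the same plates used for the p53 bla reporter, HCT-116 cells given compounds for 16 h at 37 C received CellTiter-Glo; luminescence was recorded 30 min later at room temperature.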

[9] = p53 small molecule agonists, cell-based qHTS assay (AID 1963582; active = well fitted activation curve with a large enough effect in the signal ratio in the repeat runs, not every such curve was filed as active; the % refers to the signal ratio)
Summary of the method: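 Compounds are pin-transferred in DMSO onto p53RE-bla cells and incubated 16 h at 37 C. The B/G FRET beta-lactamase substrate is then applied for 2 h at RT and fluorescence recorded.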

[10] = molecular target: 5-hydroxytryptamine receptor 2A (Homo sapiens) (UniProt P28223); test: 5-hydroxytryptamine receptor 2A (HTR2A) small molecule antagonists, cell-based qHTS assay (AID 1963586); note: nearly all actives have a fitted effect of over 45% in size
5-hydroxytryptamine receptor 2A (Homo sapiens), sequence (P28223 whole entry, looked up): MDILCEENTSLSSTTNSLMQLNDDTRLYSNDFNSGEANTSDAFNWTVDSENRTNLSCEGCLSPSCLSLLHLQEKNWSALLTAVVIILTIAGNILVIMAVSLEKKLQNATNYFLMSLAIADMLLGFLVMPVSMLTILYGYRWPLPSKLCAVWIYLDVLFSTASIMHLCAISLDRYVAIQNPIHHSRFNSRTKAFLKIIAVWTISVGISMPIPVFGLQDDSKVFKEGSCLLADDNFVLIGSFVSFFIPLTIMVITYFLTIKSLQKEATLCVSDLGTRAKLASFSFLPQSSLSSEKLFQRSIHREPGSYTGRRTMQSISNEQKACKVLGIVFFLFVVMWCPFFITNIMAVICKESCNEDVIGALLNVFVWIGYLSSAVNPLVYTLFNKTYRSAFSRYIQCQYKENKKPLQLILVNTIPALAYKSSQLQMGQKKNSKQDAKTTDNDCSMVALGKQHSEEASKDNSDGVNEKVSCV
Summary of the method: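 Antagonist-mode intracellular calcium assay: DOI (4 nM) added after 5 min compound pre-incubation at room temperature to dye-loaded HTR2A-CHO cells. Fluorescence followed for 3 min, sampled every second.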

[11] = molecular target: 5-hydroxytryptamine receptor 2A (Homo sapiens) (UniProt P28223); test: 5-hydroxytryptamine receptor 2A (HTR2A) small molecule agonists, cell-based qHTS assay (AID 1963587); note: nearly all actives have a fitted effect of over 30% in size
Summary of the method: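 CHO cells stably expressing human HTR2A, plated 18 h, loaded with calcium dye 1 h at 37 C. Agonist mode: compounds added and intracellular calcium fluorescence recorded kinetically for 2 min at 1 sec intervals.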

[12] = molecular target: Muscarinic acetylcholine receptor M1 (Homo sapiens) (UniProt P11229); test: Cholinergic receptor muscarinic 1 (CHRM1) small molecule antagonists, cell-based qHTS assay (AID 1963588); note: nearly all actives have a fitted effect of over 40% in size
Muscarinic acetylcholine receptor M1 (Homo sapiens), sequence (P11229 whole entry, looked up): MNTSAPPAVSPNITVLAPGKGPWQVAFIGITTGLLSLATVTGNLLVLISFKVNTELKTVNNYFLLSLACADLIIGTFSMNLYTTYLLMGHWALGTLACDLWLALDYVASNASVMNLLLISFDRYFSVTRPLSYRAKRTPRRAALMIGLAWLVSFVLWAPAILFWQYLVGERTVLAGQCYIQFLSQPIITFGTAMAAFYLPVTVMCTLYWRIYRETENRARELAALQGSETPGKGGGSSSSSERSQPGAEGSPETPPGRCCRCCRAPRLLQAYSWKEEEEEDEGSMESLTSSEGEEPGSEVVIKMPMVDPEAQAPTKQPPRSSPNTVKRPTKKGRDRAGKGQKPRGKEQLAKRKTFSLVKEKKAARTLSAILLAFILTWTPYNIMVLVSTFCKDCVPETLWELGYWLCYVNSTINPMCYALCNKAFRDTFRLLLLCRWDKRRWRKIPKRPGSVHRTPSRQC
Summary of the method: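 CHRM1-CHO calcium-flux assay, antagonist mode. Cells were seeded 18 h, dye-loaded 1 h at 37 C and given compound for 5 min at RT, then acetylcholine was added at 50nM. FDSS fluorescence was read 3 min; 15 concentrations, three runs.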

[13] = molecular target: Muscarinic acetylcholine receptor M1 (Homo sapiens) (UniProt P11229); test: Cholinergic receptor muscarinic 1 (CHRM1) small molecule agonists, cell-based qHTS assay (AID 1963589); note: nearly all actives have a fitted effect of over 35% in size
Summary of the method: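 Each compound was tested at 15 concentrations across three independent runs on dye-loaded CHO cells stably expressing human CHRM1, reading intracellular calcium fluorescence kinetically at 1 sec intervals.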

[14] = cAMP Responsive Elements (CRE) small molecule agonists, cell-based qHTS assay (AID 1963590)
Summary of the method: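 Cell line: CRE-bla HEK 293T; medium DMEM/10% dialyzed FBS/0.1 mM NEAA/1 mM pyruvate/25 mM HEPES; 3 h compound exposure; beta-lactamase FRET readout after 2 h substrate loading at RT.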

[15] = molecular target: Beta-2 adrenergic receptor (Homo sapiens) (UniProt P07550); test: Adrenergic beta2 receptor (ADRB2) small molecule antagonists, cell-based qHTS assay (AID 1963592); note: series mostly up to about 92 µM; nearly all actives have a fitted effect of over 50% in size
Beta-2 adrenergic receptor (Homo sapiens), sequence (P07550 whole entry, looked up): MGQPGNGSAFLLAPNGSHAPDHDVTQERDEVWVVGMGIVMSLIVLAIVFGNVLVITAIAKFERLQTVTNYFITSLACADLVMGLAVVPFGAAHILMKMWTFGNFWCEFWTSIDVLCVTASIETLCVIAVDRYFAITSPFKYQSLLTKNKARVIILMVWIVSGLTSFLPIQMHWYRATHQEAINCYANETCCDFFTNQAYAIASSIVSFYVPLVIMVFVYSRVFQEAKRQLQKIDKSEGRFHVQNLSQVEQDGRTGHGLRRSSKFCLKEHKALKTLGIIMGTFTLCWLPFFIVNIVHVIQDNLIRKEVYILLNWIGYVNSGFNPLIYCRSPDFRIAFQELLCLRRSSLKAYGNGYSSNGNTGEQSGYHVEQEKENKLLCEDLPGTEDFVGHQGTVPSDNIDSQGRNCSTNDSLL
Summary of the method: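 Cells (CHO, stable ADRB2 overexpression) incubated 18-20hr at 37C; compounds added from DMSO; agonist mix (1nM isoproterenol, 100uM IBMX, 25uM Ro-20-1724) added; 0.5hr RT; d2-cAMP and anti-cAMP-cryptate added; 1hr RT; 665/615 nm read.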

[16] = molecular target: D(2) dopamine receptor (Homo sapiens) (UniProt P14416); test: Dopamine D2 receptor (DRD2) small molecule agonists, cell-based qHTS assay (AID 1963594); note: nearly all actives have a fitted effect of over 35% in size
D(2) dopamine receptor (Homo sapiens), sequence (P14416 whole entry, looked up): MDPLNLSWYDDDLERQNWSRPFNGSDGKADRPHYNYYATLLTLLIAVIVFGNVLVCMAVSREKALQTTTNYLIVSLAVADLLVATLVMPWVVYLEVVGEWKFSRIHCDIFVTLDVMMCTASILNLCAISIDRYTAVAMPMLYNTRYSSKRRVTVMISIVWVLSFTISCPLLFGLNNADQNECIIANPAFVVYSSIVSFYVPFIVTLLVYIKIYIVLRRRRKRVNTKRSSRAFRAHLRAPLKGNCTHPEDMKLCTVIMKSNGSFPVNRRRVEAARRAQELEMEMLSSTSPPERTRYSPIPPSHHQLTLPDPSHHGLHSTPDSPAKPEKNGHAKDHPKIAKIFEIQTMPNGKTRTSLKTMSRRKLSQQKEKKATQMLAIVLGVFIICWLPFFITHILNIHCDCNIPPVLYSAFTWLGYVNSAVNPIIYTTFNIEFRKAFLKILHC
Summary of the method: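 HEK293 cells stably expressing human DRD2, pre-treated with PDE inhibitor Ro20-1724 (0.1 mM final) and compound 10 min at room temperature, then stimulated with NKH477 (200nM […]) for 30 min. cAMP read by HTRF (665/620 nm).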

[17] = molecular target: D(2) dopamine receptor (Homo sapiens) (UniProt P14416); test: Dopamine D2 receptor (DRD2) small molecule antagonists, cell-based qHTS assay (AID 1963595; active = well fitted inhibition curve with a large enough effect in the signal ratio in the repeat runs, with a control signal flat; the % refers to the signal ratio)
Summary of the method: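 HTRF cAMP read-out at 665 and 620 nm emission (340 nm excitation). Antagonist mode: compounds were tested against 12 nM quinpirole in DRD2-HEK293 cells, with 200 nM NKH477 raising cAMP and 0.1 mM Ro20-1724 blocking its breakdown.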

[18] = p53 small molecule agonists, cell-based qHTS assay with rat liver microsomes: qHTS cell viability counter screen (AID 1963580); note: nearly all actives have a fitted effect of over 45% in size; note: potency is the fitted concentration of half-maximal effect
Summary of the method: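 p53RE-bla HCT-116 cells were exposed 16 h at 37 C to compounds with rat liver microsomes (0.5 mg/mL) and NADPH (0.5 mg/mL). Viability was measured in the same wells as ATP content by CellTiter-Glo luminescence.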

[19] = cAMP Responsive Elements (CRE) small molecule antagonists, cell-based qHTS assay (AID 1963591; active = well fitted inhibition curve with a large enough effect in the signal ratio in the repeat runs, not every such curve was filed as active; the % refers to the signal ratio)
Summary of the method: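 Inhibition of NKH477-driven (0.25 uM final) CRE-beta-lactamase signal in HEK293T cells, 3 h compound exposure at 37 °C, detected by FRET substrate fluorescence.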

[20] = molecular target: Beta-2 adrenergic receptor (Homo sapiens) (UniProt P07550); test: Adrenergic beta2 receptor (ADRB2) small molecule agonists, cell-based qHTS assay (AID 1963593);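 note: CHO cells stably overexpressing human ADRB2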
Summary of the method: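 CHO cells stably over-expressing ADRB2 were plated overnight at 37C, then dosed with compounds plus a stimulation mix containing 100uM IBMX and 25uM Ro-20-1724 for 0.5hr at room temperature. cAMP was measured by HTRF competition, 1hr.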

SMILES: ClC(Cl)(Cl)C(Cl)(Cl)Cl
- Potency [1]: inactive
- Potency [2]: inactive
- Potency [3]: inactive
- Potency [4]: inactive
- Potency [5]: inactive
- Potency [6]: inactive
- Potency [7]: inactive
- Potency [8]: inactive
- Potency [9]: inactive
- Potency [10]: inactive
- Potency [11]: inactive
- Potency [12]: inactive
- Potency [13]: inactive
- Potency [14]: inactive
- Potency [15]: inactive
- Potency [16]: inactive
- Potency [17]: inactive

SMILES: COP(=O)(OC)OC=C(Cl)Cl
- Potency [1]: inactive
- Potency [2]: inactive
- Potency [3]: inactive
- Potency [4]: inactive
- Potency [7]: inactive
- Potency [18]: 412 nM (active) and inactive
- Potency [8]: inactive
- Potency [14]: inactive
- Potency [19]: inactive
- Potency [15]: inactive
- Potency [20]: inactive
- Potency [16]: inactive

SMILES: O=[N+]([O-])/C=C/c1ccccc1
- Potency [1]: 17.5 µM (active) and 27.3 µM (active)
- Potency [2]: inactive
- Potency [3]: inactive
- Potency [4]: inactive
- Potency [5]: inactive
- Potency [6]: inactive
- Potency [10]: inactive
- Potency [11]: inactive
- Potency [12]: inactive
- Potency [13]: inactive
- Potency [15]: inactive
- Potency [20]: inactive
- Potency [16]: inactive
- Potency [17]: inactive

SMILES: CCCCc1c(C)nc(NCC)[nH]c1=O
- Potency [1]: inactive
- Potency [2]: inactive
- Potency [3]: inactive
- Potency [4]: inactive
- Potency [5]: inactive
- Potency [6]: inactive
- Potency [7]: inactive
- Potency [8]: inactive
- Potency [9]: inactive
- Potency [10]: inactive
- Potency [11]: inactive
- Potency [12]: inactive
- Potency [13]: inactive
- Potency [14]: inactive
- Potency [19]: inactive
- Potency [15]: inactive
- Potency [20]: inactive
- Potency [16]: inactive
- Potency [17]: inactive
